Laboratory results reported in PubChem BioAssay (NCI).
About 83,000 compounds went through this panel and 20% of them were active in at least one assay; those are over-represented in the sample as a whole.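 Each cell line was grown in a 96-well plate and treated with one concentration of compound for 48 hours. Values below 10 were considered active.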 Calls of active or inactive are those of the source.

Tests used:
Assay in all cases: NCI-60 one-dose screen, 48 h (100 = growth as untreated, 0 = no growth, -100 = all killed)
Settings in all cases: 10 µM unless noted
[1] = system: DU-145 prostate
[2] = system: K-562 leukemia
[3] = system: MALME-3M melanoma
[4] = system: MDA-MB-231 breast
[5] = system: RXF 393 renal
[6] = system: SF-268 CNS
[7] = system: SF-295 CNS
[8] = system: SF-539 CNS
[9] = system: UACC-257 melanoma
[10] = system: M14 melanoma
[11] = system: HCT-15 colon
[12] = system: HT29 colon
[13] = system: SNB-75 CNS
[14] = system: SNB-19 CNS
[15] = system: U251 CNS
[16] = system: PC-3 prostate
[17] = system: SK-MEL-5 melanoma
[18] = system: UACC-62 melanoma
[19] = system: LOX IMVI melanoma
[20] = system: SK-MEL-28 melanoma

Measured: growth

C#CC(=O)Nc1cccc2c1cc(C)n2-c1nc2c(c(NCc3ccccc3)n1)CCCC2
active: [1] -97.1% | [2] -13.5% | [3] -64.4% | [4] -53% | [5] -94.4% | [6] -29.7% | [7] -85.4% | [8] -79.7% | [9] -73% | [10] -65.3% | [11] -74.4% | [12] -58.2% | [13] -25.6% | [14] -71.9% | [15] -91.9% | [16] -56.5% | [17] -96.1% | [18] -73.7% | [19] -65.8%

COc1ccc2c(Nc3ccc(NS(C)(=O)=O)cc3)c3ccccc3nc2c1
inactive: [14] 13.2%
active: [1] 8.86% | [2] 6.83% | [3] -50.7% | [4] 3.5% | [5] -73.9% | [6] -2.84% | [7] -27.9% | [8] -0.512% | [9] -78% | [10] -53.6% | [11] 1.84% | [12] -45.4% | [13] -15.8% | [15] 4.96% | [16] 6.89% | [17] -94.6% | [18] -65.4% | [19] -5.18%

CC(O)/C=C/C=C/C(O)CC/C=C/C(=O)NCC(C)(C)O (configuration not stated)
inactive: [1] 106% | [2] 72.8% | [3] 112% | [4] 111% | [5] 121% | [6] 108% | [7] 107% | [8] 109% | [9] 91.5% | [10] 101% | [11] 104% | [12] 102% | [13] 96.3% | [14] 99.6% | [15] 98.3% | [16] 91.7% | [17] 99.1% | [18] 90.1% | [19] 95.3% | [20] 111%

C[C@H]1[C@H](C)CC[C@]2(CO)CC[C@]3(C)C(=CC[C@@H]4[C@@]5(C)CCCNC(C)(C)[C@@H]5CC[C@]43C)[C@H]12
active: [1] -17.4% | [2] -49.1% | [3] -71.9% | [4] -54.8% | [5] -27.9% | [6] 5.71% | [7] -64.6% | [8] -36.5% | [9] -36.9% | [10] -73.2% | [11] 6.84% | [12] -75.4% | [13] 9.21% | [14] -64.9% | [15] -83.3% | [16] -43.2% | [18] -72.3% | [19] -94.9% | [20] -84.9%
inactive: [17] 22.5%

CC(=O)c1cccc(NS(=O)(=O)c2cccc(C(=O)Nc3ccc(Br)cc3)c2)c1
active: [17] -13.7% [25 µM]
inactive: [1] 75.4% [25 µM] | [2] 33% [25 µM] | [3] 42.1% [25 µM] | [4] 73.8% [25 µM] | [5] 61.5% [25 µM] | [6] 51.4% [25 µM] | [7] 27.3% [25 µM] | [8] 65.3% [25 µM] | [9] 36.4% [25 µM] | [10] 51.7% [25 µM] | [11] 62.8% [25 µM] | [12] 78.4% [25 µM] | [13] 70.5% [25 µM] | [14] 53.9% [25 µM] | [15] 62.7% [25 µM] | [16] 48.8% [25 µM] | [18] 38.9% [25 µM] | [19] 50.5% [25 µM] | [20] 71.3% [25 µM]

COc1cc(C(=O)/C=C/c2c(C)n([O-])c3ccc(Cl)cc3[n+]2=O)cc(OC)c1OC
inactive: [1] 36.3% | [3] 95.4% | [4] 81% | [5] 43.2% | [6] 65.5% | [7] 95% | [8] 73.7% | [9] 81.2% | [10] 80.9% | [11] 29.6% | [12] 62.8% | [13] 60.4% | [14] 99.8% | [15] 61.4% | [16] 46.7% | [17] 89.4% | [18] 60.4% | [19] 65.8%
active: [2] 1.97%

Cc1nccc2c3ccc(OCc4cn(-c5ccc(Cl)cc5)nn4)cc3n(CCCc3ccccc3)c12
inactive: [1] 27.6% | [2] 11.1% | [4] 27.4% | [11] 45.7% | [12] 11.1% | [14] 63% | [15] 25.3% | [16] 16.3% | [17] 68.3%
active: [3] -7.83% | [5] -2.27% | [6] -5.93% | [7] 8.27% | [8] -16.5% | [9] -34.6% | [10] -73.2% | [13] -45.1% | [18] -62% | [19] 0.291% | [20] -34.3%

CN(C)C(=O)c1cc2cnc(Nc3ccc(-c4csc5c(=O)cc(N6CCOCC6)oc45)cc3)nc2n1C1CCCC1
active: [1] -97.1% | [2] 2.96% | [3] -67.9% | [4] -7.21% | [5] -85.8% | [6] -2.94% | [7] -36.9% | [8] -70.2% | [9] -81.5% | [10] -73.4% | [11] -11.4% | [12] -48.6% | [13] -65% | [14] 1.45% | [15] -7.84% | [16] -42% | [17] -98% | [18] -69.6% | [19] -39.3% | [20] -55.9%

OC(c1ccccc1)c1ccccn1 (configuration not stated)
inactive: [1] 110% | [2] 94.3% | [3] 113% | [4] 105% | [5] 104% | [6] 102% | [7] 101% | [8] 97.7% | [9] 90.5% | [10] 96.1% | [11] 105% | [12] 89.3% | [13] 86.5% | [14] 100% | [15] 96.1% | [16] 89.9% | [17] 101% | [18] 103% | [19] 103% | [20] 107%

O=C(Nc1nc2ccc(S(=O)(=O)Nc3ccc(C4(C(F)(F)F)CC4)cc3)cc2[nH]1)c1cnccn1
active: [8] 5.95% | [13] -27.1%
inactive: [1] 30.4% | [2] 21.4% | [3] 37.3% | [4] 59.2% | [5] 28.6% | [6] 34.3% | [7] 33.4% | [9] 48.5% | [10] 34.7% | [11] 29.5% | [12] 15.6% | [14] 40.3% | [15] 38% | [16] 27.7% | [17] 26.1% | [18] 40% | [19] 38.3% | [20] 57.2%

COc1cc2c(cc1[N+](=O)[O-])-c1ccc([N+](=O)[O-])cc1/C2=N\O
inactive: [1] 120% | [2] 88.7% | [3] 116% | [4] 87.4% | [5] 79.8% | [6] 89.6% | [7] 77.2% | [8] 84.9% | [9] 97.9% | [10] 93.9% | [11] 87.4% | [12] 75.3% | [13] 75.5% | [14] 79.4% | [15] 76.8% | [16] 73.2% | [17] 75.4% | [18] 75.9% | [19] 67.8% | [20] 99.7%

CCOC(=O)N1CCc2c(sc3nc4nc[nH]n4c(=O)c23)C1
inactive: [1] 107% | [2] 105% | [3] 102% | [4] 99.9% | [5] 104% | [6] 99.7% | [7] 103% | [8] 94.6% | [9] 109% | [10] 98.4% | [11] 102% | [12] 100% | [13] 89.4% | [14] 106% | [15] 100% | [16] 92.7% | [17] 104% | [18] 98.8% | [19] 94.6% | [20] 115%

CC(=O)[C@@H]1CC[C@]2(C(N)=O)CC[C@]3(C)[C@H](CC[C@@H]4[C@@]5(C)CCC(=O)C(C)(C)[C@@H]5CC[C@]43C)[C@@H]12
inactive: [1] 105% | [2] 88.4% | [3] 112% | [4] 95.8% | [5] 109% | [6] 95.4% | [7] 93.8% | [8] 99.5% | [9] 93.6% | [10] 93.4% | [11] 103% | [12] 95.9% | [13] 89% | [14] 102% | [15] 103% | [16] 78.5% | [17] 101% | [18] 84.5% | [19] 99.2% | [20] 100%

COc1ccc(/C=C/C(=O)c2ccc(OC)c(OC)c2)cc1O
inactive: [1] 21% | [2] 14.7% | [3] 90.9% | [4] 73% | [5] 72.1% | [6] 80.7% | [7] 104% | [8] 79.8% | [9] 96.6% | [10] 97.7% | [11] 56.5% | [12] 63.8% | [13] 86.1% | [14] 82.1% | [15] 25.4% | [16] 82.4% | [17] 77.2% | [18] 87.1% | [19] 65.5% | [20] 101%

O=C(Nc1nc(-c2ccc(Br)cc2)cs1)c1cc(-c2ccc(Br)cc2)nc2ccc(Cl)cc12
inactive: [1] 92.6% | [2] 56.6% | [3] 105% | [4] 74.1% | [5] 100% | [6] 85% | [7] 97.8% | [8] 99.1% | [9] 101% | [10] 99.1% | [11] 81.6% | [12] 72.6% | [13] 87.3% | [14] 86.7% | [15] 76.8% | [16] 72.8% | [17] 91.2% | [18] 77.8% | [19] 94.8% | [20] 95.9%

CCSc1ccc2c(c1)N(CCCN1CCN(C)CC1)c1ccccc1S2
inactive: [1] 56.3% | [4] 16.5% | [5] 18.6% | [6] 55.8% | [7] 35.4% | [8] 63.2% | [13] 28.3% | [14] 68.8% | [15] 36.2% | [16] 51.9%
active: [2] -20.9% | [3] -61.6% | [9] -69.8% | [10] -86.9% | [11] 2.48% | [12] -14.7% | [17] -98.7% | [18] -43% | [19] -82.5% | [20] -85.2%
